Source: PubChem
Compounds with a hit are over-represented: about 2.2% of the library has one in this group of screens.
BaF3 parental: counter-screen for JAK2V617F inhibitors: parental Ba/F3 viability inhibitors | CellTiter-Glo ATP luminescence | inhibition, % at 5.6 µM | hit rate 1.1% among 220,000;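 active means inhibition above a per-campaign cutoff, the mean inhibition of all tested compounds plus 3 SD, cut at about 27% in these data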
KLF5 inh: kruppel-like factor 5 inhibition | hit rate 0.23% among 290,000 | inhibition, % at 5 µM | AID 1700 | DLD-1 KLF5 promoter-luciferase reporter, luminescence;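 active means inhibition above a per-plate limit of that plate's mean compound inhibition plus 3 SD, cut at about 60% in these data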;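 further: higher means less KLF5 promoter-driven luciferase light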
Ba/F3 V617F tox: loss of viability in JAK2V617F-driven Ba/F3 cells | hit rate 1.1% among 220,000 | Ba/F3 EpoR-JAK2V617F viability, ATP luminescence | inhibition, % at 5.6 µM;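 active means inhibition above the campaign mean plus 3 SD over all tested compounds, cut at about 24% in these data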;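 further: cytokine-independent growth of Ba/F3 cells driven by EpoR plus mutant JAK2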
APP 5UTR inh: APP translation inhibition | SH-SY5Y APP 5'UTR-luciferase reporter, luminescence | hit rate 0.82% among 190,000 | inhibition, % at 2 µM | AID 1285;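 active means inhibition above a set limit, derived from the sample mean plus 3 SD, cut at about 45% in these data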
IEC-6 tox: IEC-6 cytotoxicity, counter-screen for KLF5 inhibitors. luminescence viability. inhibition, % at 5 µM. hit rate 0.78% among 290,000. AID 1825; in the data active means inhibition above about 22%
aSyn 5UTR inh: MLPCN primary screen, SNCA 5' untranslated region; alpha-synuclein 5'UTR reporter, inhibitor activity; inhibition, % (tested at 7.5 µM); hit rate 0.82% among 300,000; in the data active means inhibition above about 60%;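 further: H4 neuroglioblastoma cells stably carrying SNCA 5'UTR luciferase fusion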
BaF3 tox 2: reduces parental Ba/F3 viability, JAK2V617F counter-screen; CellTiter-Glo luminescence; cells kept alive by added IL-3; shares compounds with Ba/F3 V617F tox; inhibition, % at 5.6 µM; hit rate 31% among 580; AID 1520;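 active means cell growth inhibition above the hit limit set in the earlier mutant JAK2 cell screen, cut at about 27% in these data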
JAK2V617F conf: confirmation: loss of viability in JAK2V617F-dependent Ba/F3 cells | hit rate 66% among 580 | inhibition, % at 5.6 µM | AID 1521 | Ba/F3 EpoR-JAK2V617F viability, CellTiter-Glo luminescence | shares compounds with Ba/F3 V617F tox;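 active means mean inhibition above the hit cutoff derived in the earlier primary screen, cut at about 25% in these data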;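 further: higher means lower luminescence from reduced cell ATP and viability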
Of the large screens only hits and unclear results are named; the others gave an inactive call (follow-up assays come after a bar, where shown).

COc1ccc(C([O-])=Nc2ccc[n+](-c3nc4ccccc4nc3NS(=O)(=O)c3ccccc3)c2)cc1	aSyn 5UTR inh 84 (no result: APP 5UTR inh)
CCCCN(Cc1ccccc1)C(=O)C1CCCN(S(=O)(=O)c2cnc[nH]2)C1 (centres undefined)	APP 5UTR inh 48
Cc1ccc(C(=O)CCC(=O)OCC(=O)N(C)c2c(N)n(Cc3ccccc3)c(=O)[nH]c2=O)cc1	none (no result: BaF3 parental, KLF5 inh, Ba/F3 V617F tox, APP 5UTR inh, IEC-6 tox)
O=C(NC1CCN(Cc2ccccc2)CC1)c1cccc(S(=O)(=O)Nc2ccc(Br)cc2)c1	none (no result: BaF3 parental, KLF5 inh, Ba/F3 V617F tox, APP 5UTR inh, IEC-6 tox)
O=C(c1csc2ccccc12)N1CCCCCC1	Ba/F3 V617F tox 28 | BaF3 tox 2 inactive | JAK2V617F conf 36
Cc1ccc(N(CC(=O)Nc2cc(Cl)ccc2Oc2ccccc2)S(C)(=O)=O)cc1C	Ba/F3 V617F tox 26 | BaF3 tox 2 inactive | JAK2V617F conf inactive
O=C(NC(NNc1ccc([N+](=O)[O-])cc1)(C(F)(F)F)C(F)(F)F)c1ccc(Cl)cc1	Ba/F3 V617F tox 29 | BaF3 tox 2 inactive | JAK2V617F conf inactive
COc1ccc(C(=O)C(CCCCC(CN(C)C)C(=O)c2ccc(OC)cc2)CN(C)C)cc1 (centres undefined)	none
O=[N+]([O-])c1ccc(Nc2ccccn2)c([N+](=O)[O-])c1	BaF3 parental 49.0, Ba/F3 V617F tox 29.2
Cc1nnsc1C(=O)N/N=C/c1ccc2ccccc2c1O	APP 5UTR inh 76, aSyn 5UTR inh 120
CCc1noc(C)c1C(=O)Nc1ccc(F)c(F)c1F	none (no result: BaF3 parental, KLF5 inh, Ba/F3 V617F tox, APP 5UTR inh, IEC-6 tox)
CN1CCN(C(c2ccc(C(F)(F)F)cc2)c2ccc3cccnc3c2O)CC1 (centres undefined)	none (no result: BaF3 parental, Ba/F3 V617F tox, APP 5UTR inh)
CC(NCc1ccccc1)C1COc2ccccc2O1 (centres undefined)	none
Cc1cc(NC(=O)CSc2nc3c(C)ccc(C)c3cc2C#N)no1	none (no result: BaF3 parental, Ba/F3 V617F tox, APP 5UTR inh)
O=C(c1ccc(Cl)cc1)C(Cn1cncn1)C(Sc1ccccc1)c1ccccc1 (centres undefined)	APP 5UTR inh 51
O=C(C1CC(=O)N(c2ccccc2)C1)N1CCN(c2ccc(F)cc2)CC1 (centres undefined)	none (no result: BaF3 parental, Ba/F3 V617F tox, APP 5UTR inh)
Cc1cccc(C(=O)N[C@H](C(=O)Nc2cc(S(=O)(=O)N3CCCCC3)ccc2C)C(C)C)c1	none
CCCCCCCCSc1nnc(-c2ccc(OC)cc2)o1	aSyn 5UTR inh 111.2
O=C(CSc1ncnc2nc[nH]c12)c1ccccc1	none
N#C/C(=C\c1ccc([N+](=O)[O-])o1)c1nc2ccccc2[nH]1	APP 5UTR inh 97
Cc1nn(CC(N)=O)c(=O)c2ccccc12	BaF3 parental 44.5
Cc1nnn(-c2nonc2N)c1C(=O)N/N=C/c1ccccc1O	APP 5UTR inh 64, aSyn 5UTR inh 68
C=CCN=c1scc(C)n1/N=C/c1ccc(O)c(O)c1	Ba/F3 V617F tox 62 | BaF3 tox 2 37 | JAK2V617F conf 86
COc1cc(/C=N/N=C(N)N)ccc1OCc1ccc(Cl)cc1	Ba/F3 V617F tox 35, IEC-6 tox 22 | BaF3 tox 2 35 | JAK2V617F conf 45
Cc1cc(Cl)c2oc(C(=O)N3CCN(c4ccncc4)CC3)c(C)c2c1	aSyn 5UTR inh 90 (no result: BaF3 parental, Ba/F3 V617F tox, APP 5UTR inh)
COC(C)c1oc2c(C)c3oc(=O)cc(C)c3cc2c1C (centres undefined)	none (no result: BaF3 parental, KLF5 inh, Ba/F3 V617F tox, APP 5UTR inh, IEC-6 tox)
CCCCn1c(SCC(=O)NC2CC2)nc2ccccc2c1=O	none (no result: BaF3 parental, Ba/F3 V617F tox, APP 5UTR inh)
COc1ccc(O)c(/C=N/NC(=S)Nc2cccc(S(=O)(=O)N(C)C)c2)c1	APP 5UTR inh 60, aSyn 5UTR inh 74
CCN(CC)S(=O)(=O)c1ccc2oc(Nc3ccc(OC)cc3)nc2c1	none (no result: BaF3 parental, Ba/F3 V617F tox, APP 5UTR inh)
Cc1cc(NC(=S)N(Cc2cccc(Br)c2)CC2CCC(C(=O)O)CC2)ccc1Cl (centres undefined)	Ba/F3 V617F tox 29 | BaF3 tox 2 27 | JAK2V617F conf 38
CCC(C)[C@H](NC(=O)Nc1ccc(C)cc1C)C(=O)O (some centres undefined)	none (no result: APP 5UTR inh)
CC1CCCCN1S(=O)(=O)c1ccc(C(=O)Nc2nnc(-c3ccncc3)o2)cc1 (centres undefined)	none
Nc1ccc(Nc2ccc([N+](=O)[O-])cc2[N+](=O)[O-])cc1	none
COc1ccc(NC(=O)CSc2nc3ccccc3c3nc4ccccc4n23)cc1	APP 5UTR inh 81 (no result: aSyn 5UTR inh)
COCCCN=C1NN=C(c2cc(C)n(-c3ccccc3F)c2C)CS1	none
CC(C)(C=O)C1=CC(=O)c2ccccc2C1=O	APP 5UTR inh 80.5 (no result: aSyn 5UTR inh)
Cc1ccc(N(CC(=O)Nc2ccc(Br)c(C)c2)S(=O)(=O)c2c(C)[nH]c(=O)[nH]c2=O)cc1	none (no result: BaF3 parental, Ba/F3 V617F tox, APP 5UTR inh)
CCc1nnc(N/N=C/c2c(C)[nH]c3ccccc23)n1N	IEC-6 tox 102.4 (no result: aSyn 5UTR inh)
COc1ccc2oc(=O)c(-c3csc(Nc4ccc(O)cc4)n3)cc2c1	BaF3 parental 28, Ba/F3 V617F tox 60
CCOC(=O)C1CCCN(C2=NC(=O)/C(=C/c3ccc(N(C)C)cc3)S2)C1 (centres undefined)	none (no result: BaF3 parental, Ba/F3 V617F tox, APP 5UTR inh)
O=[N+]([O-])c1ccccc1OCCNCc1ccccc1	none (no result: BaF3 parental, Ba/F3 V617F tox, APP 5UTR inh)
COc1ccc(C(=O)Nc2sc3c(c2C(=O)O)CC(C)(C)OC3)cc1	aSyn 5UTR inh 63
Cc1ccccc1N1CCN(Cc2c[nH]c3ccccc23)CC1	Ba/F3 V617F tox 35 | BaF3 tox 2 inactive | JAK2V617F conf 29
COc1ccc(CCC(=O)Nc2cc(Cl)ccc2N2CCN(C)CC2)cc1	Ba/F3 V617F tox 33 | BaF3 tox 2 inactive | JAK2V617F conf inactive
CCOC(=O)N1CCN(C(=O)c2ccc3c(c2)N=C(C)c2cc(Cl)ccc2S3)CC1	none (no result: BaF3 parental, Ba/F3 V617F tox, APP 5UTR inh)
CCc1nc(CN2CCCC(C(=O)c3ccc4c5c(cccc35)CC4)C2)c(C)[nH]1 (centres undefined)	BaF3 parental 82
O=C1NC(=Nc2ccc(O)cc2)S/C1=C\C=C\c1ccco1	BaF3 parental 60.5, Ba/F3 V617F tox 75.0 (no result: APP 5UTR inh)
CCN(Cc1ccc(OC)c(F)c1)C(=O)CCl	Ba/F3 V617F tox 39 | BaF3 tox 2 inactive | JAK2V617F conf 96
Cn1ncc(Br)c1NC(=O)Nc1ccccc1	none (no result: BaF3 parental, Ba/F3 V617F tox, APP 5UTR inh)
CCc1ccc(Nc2ccc(S(=O)(=O)N3CCOCC3)cc2[N+](=O)[O-])cc1	Ba/F3 V617F tox 82 | BaF3 tox 2 inactive | JAK2V617F conf inactive
O=C1CCC/C1=C\Nc1ccc(Cl)c([N+](=O)[O-])c1	BaF3 parental 58 (no result: APP 5UTR inh)
Oc1c(CN2CCOCC2)cc(COCc2ccccc2)c2cccnc12	APP 5UTR inh 92, aSyn 5UTR inh 114
CC(C)C(=O)Nc1ccc(C(=O)NNC(=S)NC(=O)c2ccco2)cc1	none (no result: APP 5UTR inh)
Nc1nc(Nc2ccc(Cl)cc2)nc2ccccc12	none
COc1ccc(C(=O)O/N=C(\N)c2ccccc2)cc1	none (no result: BaF3 parental, Ba/F3 V617F tox, APP 5UTR inh)
Cc1[nH]c2ccc(F)cc2c1CCN(Cc1ccncc1)C(=S)Nc1cccc(F)c1	Ba/F3 V617F tox 27 | BaF3 tox 2 29 | JAK2V617F conf 47
